Laboratory results as given in PubChem BioAssay (Tox21).
Results filed as inconclusive are left out. The source made the active and inactive calls. Unless noted, calls follow the shape of the dose curve; as a rule, active = well fitted curve in the direction sought with a large enough effect in the repeat runs; inconclusive = weak or mixed curves; inactive = no such curve, though single readings can be large; an effect the other way counts as inactive or inconclusive.

How the values were obtained:
[1] = qHTS assay to identify aromatase inhibitors - cell viability counter screen (AID 743084);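 also: cells stimulated with testosterone during compound exposure; nearly all actives have a fitted effect of over 55% in size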
[2] = biological target: Aryl hydrocarbon receptor (Homo sapiens) (UniProt P35869); test: qHTS assay to identify small molecule that activate the aryl hydrocarbon receptor (AhR) signaling pathway (AID 743085);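 also: HG2L7.5c1 human HepG2 liver cells with stably integrated DRE-driven firefly reporter; series mostly up to about 70 µM; nearly all actives have a fitted effect of over 15% in size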
How it was run: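 Stably transfected human liver carcinoma cells (HG2L7.5c1; 20 DRE-firefly luciferase) were incubated 5 h, dosed, and kept 24 h at 37C. Agonism was scored from increased luciferase luminescence.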

[3] = qHTS assay to identify small molecule that activate the aryl hydrocarbon receptor (AhR) signaling pathway - cell viability counter screen (AID 743086);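 also: HepG2 liver cells carrying the AhR DRE luciferase reporter; series mostly up to about 70 µM; nearly all actives have a fitted effect of over 45% in size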
How it was run: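 HepG2-AhR-luc (HG2L7.5c1) cells, 4000/well, were preincubated 5 h at 37C, exposed to compound in qHTS format for 24 hr at 37C, then given CellTiter-Fluor for 30 min; viability was read as fluorescence in the reporter wells.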

[4] = biological target: Peroxisome proliferator-activated receptor gamma (Homo sapiens) (UniProt P37231); test: qHTS assay to identify small molecule agonists of the peroxisome proliferator-activated receptor gamma (PPARg) signaling pathway (AID 743094; active = well fitted activation curve with a large enough effect in the signal ratio in the repeat runs, not every such curve was filed as active; the % refers to the signal ratio)
How it was run: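 Reporter activation was scored by fluorescence of cleaved LiveBLAzer B/G substrate (1 h, room temperature) in PPARg-bla HEK293H cells previously treated 17 h at 37C with DMSO-dissolved compounds.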

[5] = biological target: Peroxisome proliferator-activated receptor gamma (Homo sapiens) (UniProt P37231); test: qHTS assay to identify small molecule antagonists of the peroxisome proliferator-activated receptor gamma (PPARg) signaling pathway (AID 743191; calls by dose curve; also: series mostly up to about 63 µM; nearly all actives have a fitted effect of over 30% in size)
How it was run: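 GeneBLAzer PPARg UAS-bla HEK293H cells carrying a UAS-driven beta-lactamase reporter were plated at 3000 cells/well, preincubated 5 h at 37C, then given compound for 17 h at 37C; LiveBLAzer B/G FRET substrate was read after 1 h at room temperature.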

[6] = qHTS assay to identify small molecule antagonists of the peroxisome proliferator-activated receptor gamma (PPARg) signaling pathway - cell viability counter screen (AID 743194); also: nearly all actives have a fitted effect of over 55% in size
How it was run: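 PPARg-UAS-bla HEK293H cells were plated, rested 5 h at 37 C, then treated with compounds plus rosiglitazone (50 nM final) for 17 h at 37 C; viability was then read by CellTiter-Glo luminescence after 30 min at room temperature.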

[7] = qHTS assay for small molecule activators of the heat shock response signaling pathway - cell viability counter screen (AID 743209); also: nearly all actives have a fitted effect of over 50% in size
How it was run: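 Viability of HSE-bla HeLa cells is measured with CellTiter-Glo in the wells already used for the reporter read. Compound exposure lasts 5 h at 37 C, and luminescence is read after 30 min at room temperature.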

[8] = qHTS assay for small molecule activators of the heat shock response signaling pathway (AID 743210; active = well fitted activation curve with a large enough effect in the signal ratio in the repeat runs, with a control signal flat, not every such curve was filed as active; the % refers to the signal ratio; also: series mostly up to about 63 µM)
How it was run: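 Heat shock element–beta-lactamase HeLa reporter cells; qHTS with compounds for 5 h at 37 C; detection by FRET substrate fluorescence after 2.5 h at RT.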

[9] = qHTS assay to identify small molecule agonists of the peroxisome proliferator-activated receptor delta (PPARd) signaling pathway - cell viability counter screen (AID 743211); also: nearly all actives have a fitted effect of over 55% in size
How it was run: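 In the same wells used for beta-lactamase reporter measurement, cytotoxicity is scored by CellTiter-Glo. HEK293H PPARd-bla cells receive compound for 17 h at 37C following a 5 h settling period.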

[10] = biological target: Peroxisome proliferator-activated receptor delta (Homo sapiens) (UniProt Q03181); test: qHTS assay to identify small molecule agonists of the peroxisome proliferator-activated receptor delta (PPARd) signaling pathway (AID 743212; calls by dose curve)
How it was run: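 Beta-lactamase reporter read by fluorescence (LiveBLAzer B/G FRET, 2 h, room temperature). Test agents, in DMSO, incubated at 37 C with PPARd-bla HEK293H cells.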

[11] = qHTS assay to identify small molecule antagonists of the peroxisome proliferator-activated receptor delta (PPARd) signaling pathway - cell viability counter screen (AID 743213); also: nearly all actives have a fitted effect of over 50% in size
How it was run: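 Agonist-stimulated (L165041, 300 nM final) HEK293H PPARd UAS-bla cells are exposed to compounds for 17 h at 37 C, and ATP-based luminescence (CellTiter-Glo) from the same wells reports cytotoxicity.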

[12] = biological target: Peroxisome proliferator-activated receptor delta (Homo sapiens) (UniProt Q03181); test: qHTS assay to identify small molecule antagonists of the peroxisome proliferator-activated receptor delta (PPARd) signaling pathway (AID 743215; active = well fitted inhibition curve with a large enough effect in the signal ratio in the repeat runs, not every such curve was filed as active; the % refers to the signal ratio; also: series mostly up to about 62 µM)
How it was run: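 Plated HEK293H PPARd-bla cells rested 5 h at 37 C and 5% CO2. Compound, then agonist L165041 at 300 nM final, was added; 17 h at 37 C followed. Substrate loading, 2 h room temperature, fluorescence measured.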

[13] = biological target: Bile acid receptor (Homo sapiens) (UniProt Q96RI1); test: qHTS assay to identify small molecule antagonists of the farnesoid-X-receptor (FXR) signaling pathway (AID 743217; active = well fitted inhibition curve with a large enough effect in the signal ratio in the repeat runs, not every such curve was filed as active; the % refers to the signal ratio)
How it was run: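 Screen of the Tox21 10K library in quantitative HTS format using FXR-UAS-bla HEK 293T reporter cells. Agonist chenodeoxycholic acid, 50 uM final, added with compounds; 16 h incubation at 37 °C; beta-lactamase FRET fluorescence measured.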

[14] = biological target: Bile acid receptor (Homo sapiens) (UniProt Q96RI1); test: qHTS assay to identify small molecule agonists of the farnesoid-X-receptor (FXR) signaling pathway (AID 743220; active = well fitted activation curve with a large enough effect in the signal ratio in the repeat runs, not every such curve was filed as active; the % refers to the signal ratio)
How it was run: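 FXR-UAS-bla HEK 293T cells carrying a UAS-driven beta-lactamase reporter were plated for 5 h at 37C/5% CO2, then exposed to DMSO-dissolved Tox21 10K compounds for 16 h at 37C. A LiveBLAzer B/G FRET substrate was loaded for 2 h at room temperature before fluorescence reading.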

[15] = qHTS assay to identify small molecule antagonists of the farnesoid-X-receptor (FXR) signaling pathway - cell viability counter screen (AID 743221; active = well fitted cell-killing curve with a large enough effect in the repeat runs, not every such curve was filed as active; also: nearly all actives have a fitted effect of over 50% in size)
How it was run: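 Here viability was scored by luminescence after CellTiter-Glo addition to wells already read for beta-lactamase. Prior treatment: compound plus CDCA (50 uM final), 16 h, 37 C, HEK 293T FXR-bla cells.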

[16] = biological target: Vitamin D3 receptor (Homo sapiens) (UniProt P11473); test: qHTS assay to identify small molecule antagonists of the vitamin D receptor (VDR) signaling pathway (AID 743223; active = well fitted inhibition curve with a large enough effect in the signal ratio in the repeat runs, not every such curve was filed as active; the % refers to the signal ratio)
How it was run: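 Inhibition of agonist-driven VDR signalling is scored in VDR-bla cells: 3 nM final 1alpha,25-dihydroxyvitamin D3 plus compound, 16 h at 37C, then beta-lactamase detection by FRET substrate fluorescence after 2 h.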

[17] = qHTS assay for small molecule agonists of the antioxidant response element (ARE) signaling pathway (AID 743202; active = well fitted activation curve with a large enough effect in the signal ratio in the repeat runs, not every such curve was filed as active; the % refers to the signal ratio)
How it was run: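 Following a 16 h, 37 C exposure of reporter HepG2 cells (ARE-driven beta-lactamase, 2,000 cells/well) to compounds, FRET substrate was applied for 2 h at room temperature and fluorescence intensity recorded.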

[18] = qHTS assay for small molecule agonists of the antioxidant response element (ARE) signaling pathway - cell viability counter screen (AID 743203; calls by dose curve; also: nearly all actives have a fitted effect of over 55% in size)
How it was run: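 Viability counter screen: stably transfected ARE-bla HepG2 line, 16 hrs compound exposure at 37C/5% CO2, ATP-based CellTiter-Glo luminescence measured in the reporter wells.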

[19] = qHTS assay to identify small molecule agonists of the farnesoid-X-receptor (FXR) signaling pathway - cell viability counter screen (AID 743218); also: nearly all actives have a fitted effect of over 45% in size
How it was run: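 Viability of FXR-bla HEK 293T cells is measured by ATP-based CellTiter-Glo luminescence following 16 h compound treatment at 37 C and a prior 2 h room-temperature beta-lactamase substrate step.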

[20] = biological target: Vitamin D3 receptor (Homo sapiens) (UniProt P11473); test: qHTS assay to identify small molecule agonists of the vitamin D receptor (VDR) signaling pathway (AID 743222; calls by dose curve)
How it was run: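 Fluorescence from cleaved LiveBLAzer B/G FRET substrate served as readout. VDR-bla cells had been treated 16 h at 37C with test compounds in DMSO, following a 4 h settling period, and substrate was loaded for 2 h at RT.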

Measured: Potency

Sequence of Aryl hydrocarbon receptor (Homo sapiens) (P35869 whole entry, looked up): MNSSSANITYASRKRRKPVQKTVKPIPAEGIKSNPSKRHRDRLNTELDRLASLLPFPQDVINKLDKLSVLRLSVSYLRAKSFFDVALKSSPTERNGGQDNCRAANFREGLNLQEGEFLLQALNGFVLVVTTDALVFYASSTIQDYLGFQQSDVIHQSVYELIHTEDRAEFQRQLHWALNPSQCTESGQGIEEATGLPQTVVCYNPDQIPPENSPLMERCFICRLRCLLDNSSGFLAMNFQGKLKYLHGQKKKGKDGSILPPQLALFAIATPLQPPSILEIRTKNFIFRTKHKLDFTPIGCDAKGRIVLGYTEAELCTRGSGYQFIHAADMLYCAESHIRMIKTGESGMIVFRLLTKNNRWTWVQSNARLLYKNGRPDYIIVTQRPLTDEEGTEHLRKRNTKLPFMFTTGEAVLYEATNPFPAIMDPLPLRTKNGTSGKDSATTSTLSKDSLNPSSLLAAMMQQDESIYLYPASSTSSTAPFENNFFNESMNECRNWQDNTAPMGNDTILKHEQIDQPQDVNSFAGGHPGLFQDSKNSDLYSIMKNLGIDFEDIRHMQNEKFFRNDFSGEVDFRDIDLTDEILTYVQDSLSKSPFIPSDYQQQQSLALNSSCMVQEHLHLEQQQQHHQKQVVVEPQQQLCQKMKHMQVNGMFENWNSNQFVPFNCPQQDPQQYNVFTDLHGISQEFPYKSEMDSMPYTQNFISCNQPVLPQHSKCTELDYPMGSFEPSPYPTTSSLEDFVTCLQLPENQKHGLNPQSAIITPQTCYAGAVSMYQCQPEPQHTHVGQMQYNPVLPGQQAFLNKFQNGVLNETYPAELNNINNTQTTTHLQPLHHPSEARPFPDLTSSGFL
Sequence of Bile acid receptor (Homo sapiens) (Q96RI1 whole entry, looked up): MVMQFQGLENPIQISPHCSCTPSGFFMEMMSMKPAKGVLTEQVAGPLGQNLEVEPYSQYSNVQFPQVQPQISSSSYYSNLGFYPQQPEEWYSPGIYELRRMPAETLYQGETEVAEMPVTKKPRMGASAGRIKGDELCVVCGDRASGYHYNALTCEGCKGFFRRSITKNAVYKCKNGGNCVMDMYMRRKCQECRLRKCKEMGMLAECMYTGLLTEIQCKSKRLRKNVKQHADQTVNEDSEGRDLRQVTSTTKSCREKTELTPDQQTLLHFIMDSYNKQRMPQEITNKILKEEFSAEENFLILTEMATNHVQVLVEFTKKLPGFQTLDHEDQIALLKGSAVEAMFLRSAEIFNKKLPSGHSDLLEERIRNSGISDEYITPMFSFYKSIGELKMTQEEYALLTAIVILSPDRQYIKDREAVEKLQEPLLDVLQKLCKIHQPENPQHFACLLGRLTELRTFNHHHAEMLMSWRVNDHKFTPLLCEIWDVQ
Sequence of Peroxisome proliferator-activated receptor delta (Homo sapiens) (Q03181 whole entry, looked up): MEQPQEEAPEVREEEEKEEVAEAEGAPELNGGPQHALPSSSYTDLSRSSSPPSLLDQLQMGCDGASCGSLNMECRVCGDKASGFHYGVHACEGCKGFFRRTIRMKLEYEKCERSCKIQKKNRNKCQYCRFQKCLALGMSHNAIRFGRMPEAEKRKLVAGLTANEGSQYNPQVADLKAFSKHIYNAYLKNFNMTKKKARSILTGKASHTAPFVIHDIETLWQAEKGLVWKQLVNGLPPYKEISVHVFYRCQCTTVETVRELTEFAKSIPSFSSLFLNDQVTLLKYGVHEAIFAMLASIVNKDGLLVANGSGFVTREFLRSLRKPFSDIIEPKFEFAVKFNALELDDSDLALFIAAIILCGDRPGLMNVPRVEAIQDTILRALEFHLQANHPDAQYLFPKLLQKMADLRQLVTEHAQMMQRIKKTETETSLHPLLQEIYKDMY
Sequence of Peroxisome proliferator-activated receptor gamma (Homo sapiens) (P37231 whole entry, looked up): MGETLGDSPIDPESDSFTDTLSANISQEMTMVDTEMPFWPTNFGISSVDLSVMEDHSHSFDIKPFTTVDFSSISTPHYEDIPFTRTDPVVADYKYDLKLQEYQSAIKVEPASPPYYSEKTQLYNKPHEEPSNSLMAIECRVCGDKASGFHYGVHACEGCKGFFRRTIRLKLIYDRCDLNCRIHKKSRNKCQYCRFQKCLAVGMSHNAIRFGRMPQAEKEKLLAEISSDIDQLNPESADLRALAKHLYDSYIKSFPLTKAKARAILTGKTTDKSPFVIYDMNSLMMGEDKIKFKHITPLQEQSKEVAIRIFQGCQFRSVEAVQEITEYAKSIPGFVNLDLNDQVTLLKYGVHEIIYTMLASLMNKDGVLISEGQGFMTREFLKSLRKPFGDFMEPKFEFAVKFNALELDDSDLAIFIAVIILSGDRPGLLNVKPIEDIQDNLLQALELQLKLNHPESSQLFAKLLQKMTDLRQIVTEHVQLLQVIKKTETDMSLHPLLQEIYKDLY
Sequence of Vitamin D3 receptor (Homo sapiens) (P11473 whole entry, looked up): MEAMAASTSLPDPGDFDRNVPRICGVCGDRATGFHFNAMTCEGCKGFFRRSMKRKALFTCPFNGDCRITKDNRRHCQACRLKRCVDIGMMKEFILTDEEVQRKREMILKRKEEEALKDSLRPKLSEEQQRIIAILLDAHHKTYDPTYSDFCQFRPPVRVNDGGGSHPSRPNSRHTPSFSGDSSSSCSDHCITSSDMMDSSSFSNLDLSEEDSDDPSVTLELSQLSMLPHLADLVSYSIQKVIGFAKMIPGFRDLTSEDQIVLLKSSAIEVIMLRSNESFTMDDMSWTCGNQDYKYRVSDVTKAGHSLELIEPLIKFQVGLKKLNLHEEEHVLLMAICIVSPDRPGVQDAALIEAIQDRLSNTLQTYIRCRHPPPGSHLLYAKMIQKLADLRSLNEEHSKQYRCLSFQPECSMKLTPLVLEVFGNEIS

CC1CCC(C(C)(C)S)C(=O)C1 (stereo unspecified)
not listed: [17] | [18] | [19] | [20]
inactive: all other assays above

Cn1c(=O)c2c(ncn2CC2OCCO2)n(C)c1=O
not listed: [5] | [16] | [20]
inactive: all other assays above

CCN(CCC#N)c1ccccc1
not listed: [8] | [10] | [14] | [16] | [17]
inactive: all other assays above

Nc1ccc(S(=O)(=O)NC(=O)c2ccccc2)cc1
not listed: [9] | [12] | [13] | [14] | [16] | [17] | [18] | [20]
inactive: all other assays above

COC(=O)CCC(=O)O
not listed: [9] | [10] | [12] | [13] | [14] | [17]
inactive: all other assays above

CC(=O)Nc1ncc([N+](=O)[O-])s1
not listed: [11] | [12] | [13] | [16] | [17]
inactive: all other assays above

C1=CCC(c2ccccc2)CC1 (stereo unspecified)
not listed: [12] | [13] | [14] | [17]
inactive: all other assays above

CN[C@@H]1[C@@H](O)[C@@H](O[C@@H]2[C@H](O)[C@H](O[C@H]3OC(CN)=CC[C@H]3N)[C@@H](N)C[C@H]2N)OCC1(C)O (stereo partly specified)
not listed: [5] | [13] | [14] | [20]
inactive: all other assays above

CC(C)(C)c1ccc(C=O)cc1
not listed: [5] | [10] | [12] | [13] | [14]
inactive: all other assays above
